Assay results as given in paper PMC4336329 (PLoS ONE, 2015).
In all, about 310,000 compounds went through this assay and about 14,000 (4.5%) showed an effect of 50% or more. The effect is printed as a negative number. This is one part of a sample in which strong results are shown more often than they occur.

biological target: human ether-à-go-go-related gene (hERG) potassium channel (human, UniProt Q12809); assay: primary screen, population patch clamp on CHO cells stably expressing hERG; higher = less effect of the substance
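Further: peak tail current of the secondary pulse compared with the same well before compound.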

human ether-à-go-go-related gene (hERG) potassium channel, sequence (Q12809 whole entry, looked up): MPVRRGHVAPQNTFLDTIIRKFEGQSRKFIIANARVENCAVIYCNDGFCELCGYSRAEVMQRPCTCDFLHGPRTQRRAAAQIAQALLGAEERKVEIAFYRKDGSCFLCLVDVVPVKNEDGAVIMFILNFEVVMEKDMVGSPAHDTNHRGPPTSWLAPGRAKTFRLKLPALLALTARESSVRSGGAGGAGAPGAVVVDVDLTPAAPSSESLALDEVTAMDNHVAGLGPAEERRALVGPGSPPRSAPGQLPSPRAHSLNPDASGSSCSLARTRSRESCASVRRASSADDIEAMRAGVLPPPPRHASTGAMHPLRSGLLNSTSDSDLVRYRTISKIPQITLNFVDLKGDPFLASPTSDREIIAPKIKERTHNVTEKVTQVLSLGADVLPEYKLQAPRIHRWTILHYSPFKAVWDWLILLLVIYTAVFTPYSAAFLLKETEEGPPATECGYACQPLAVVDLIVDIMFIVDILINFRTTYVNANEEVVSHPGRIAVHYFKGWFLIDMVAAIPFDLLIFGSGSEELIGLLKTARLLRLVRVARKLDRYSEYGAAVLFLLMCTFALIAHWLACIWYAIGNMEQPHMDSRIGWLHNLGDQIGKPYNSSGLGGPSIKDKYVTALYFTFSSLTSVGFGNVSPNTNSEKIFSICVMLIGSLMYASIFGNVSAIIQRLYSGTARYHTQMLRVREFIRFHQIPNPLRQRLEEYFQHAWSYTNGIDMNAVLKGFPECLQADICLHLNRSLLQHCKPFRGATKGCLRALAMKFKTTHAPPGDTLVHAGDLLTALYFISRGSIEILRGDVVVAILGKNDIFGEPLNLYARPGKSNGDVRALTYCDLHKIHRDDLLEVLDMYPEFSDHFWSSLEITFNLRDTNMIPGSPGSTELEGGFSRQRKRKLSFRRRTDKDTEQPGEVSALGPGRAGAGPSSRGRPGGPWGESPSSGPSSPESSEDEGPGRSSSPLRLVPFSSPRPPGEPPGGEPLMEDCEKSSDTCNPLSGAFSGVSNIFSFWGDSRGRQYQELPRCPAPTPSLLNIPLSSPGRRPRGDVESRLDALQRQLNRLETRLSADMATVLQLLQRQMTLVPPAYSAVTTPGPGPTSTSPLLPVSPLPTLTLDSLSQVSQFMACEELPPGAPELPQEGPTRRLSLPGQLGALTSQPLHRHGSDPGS

| SMILES | hERG current change (%, negative = inhibition) at 10uM [%] |
| --- | --- |
| COc1ccc(C(=O)Nc2c(N)nc(SCC(=O)N3CCCCCC3)[nH]c2=O)cc1OC | 0.918 |
| CC1CCN(S(=O)(=O)c2ccc3c(c2)c(=O)c(C(=O)N2CCOCC2)cn3C)CC1 | 13.5 |
| O=C(O)c1ccc(N/N=C/C2=C(N3CCOCC3)C(=C\c3ccccc3)/CC2)cc1 | 7.96 |
| COc1ccc(Cl)cc1N/C(N)=N/c1nc(C)cc(=O)[nH]1 | 20 |
| COCc1c(C#N)c(NCc2cc(OC)c(OC)c(OC)c2)nc(C)c1[N+](=O)[O-] | -12.2 |
| COc1cc(Cn2c(=O)c3c(OC)c(C)cnc3n(C)c2=O)cc(OC)c1 | 14.1 |
| CSc1ccc(C(=O)C2CCCN(Cc3cccc4nccnc34)C2)cc1 (centres unmarked) | -82.8 |
| CN(C)c1ccc(NC(=O)CN2CCC(C(=O)c3ccc(F)cc3)CC2)cc1 | -32.1 |
| COc1cccc(NC(=O)CSc2nnc(-c3ccoc3C)n2C)c1 | 4.35 |
| O=C(c1ccco1)N1CCN(C(=O)c2cc(-c3ccccn3)nc3ccccc23)CC1 | -34.8 |
| CN(CC(O)COCc1ccccc1F)C1CCCCC1 (centres unmarked) | -14.6 |
| COc1ccc(N(CC(=O)N/N=C/c2ccccc2OC)S(=O)(=O)c2ccccc2)cc1 | 19.9 |
| COc1ccc(NC(=O)/C(C#N)=C\c2cc(C)n(-c3ccc4c(c3)OCO4)c2C)cc1 | 3.77 |
| CCOC(=O)c1cccc(NC(=O)CSc2nnc(COc3ccccc3)n2CC)c1 | -51.3 |
| O=C1C(NS(=O)(=O)c2ccc(Br)cc2)=C(N2CCCCC2)C(=O)c2ccccc21 | -33.1 |
| Cc1cccc(CC(=O)N2CCC(N3CCC(C(=O)N4CCOCC4)CC3)CC2)c1 | 0.701 |
| CCOc1ccccc1NS(=O)(=O)c1cc2c3c(c1)C(C)C(=O)N3CCC2 (centres unmarked) | 5.26 |
| COc1ccc(S(=O)(=O)N(C)CC(=O)NCc2cccnc2)cc1 | -31.8 |
| O=C(NCCNc1ccnc2cc(Cl)ccc12)c1ccccc1F | -66.4 |
| COC(=O)c1cc(C(=O)N2CCN(C(=O)c3ccco3)CC2)cc([N+](=O)[O-])c1 | -66.7 |
| Cc1noc(C)c1S(=O)(=O)N1CCC(C(=O)N2CCN(c3ccc(F)cc3)CC2)CC1 | -41.4 |
| CC(C)Oc1cccc(C(=O)C2CCCN(Cc3cccn3-c3cccnc3)C2)c1 (centres unmarked) | -27.7 |
| COc1cc(/C=N\NC(=O)c2cccnc2)ccc1OC(=O)c1ccccc1Cl | -7.3 |
